GLP-1R agonist: agonists of human GLP-1 receptor. AID 624172. Potency, µM (top dose mostly 45.6 µM), for inactives: at the top dose activation, most hits filed as activators. HEK293 GLP-1R CRE-luciferase, luminescence, 4-6 h; cells express a hypersensitive GLP-1R form. P43220. 380,000 tested, 0.007% active; further: % of control where 0% means no effect
Target sequence (P43220 whole entry, looked up): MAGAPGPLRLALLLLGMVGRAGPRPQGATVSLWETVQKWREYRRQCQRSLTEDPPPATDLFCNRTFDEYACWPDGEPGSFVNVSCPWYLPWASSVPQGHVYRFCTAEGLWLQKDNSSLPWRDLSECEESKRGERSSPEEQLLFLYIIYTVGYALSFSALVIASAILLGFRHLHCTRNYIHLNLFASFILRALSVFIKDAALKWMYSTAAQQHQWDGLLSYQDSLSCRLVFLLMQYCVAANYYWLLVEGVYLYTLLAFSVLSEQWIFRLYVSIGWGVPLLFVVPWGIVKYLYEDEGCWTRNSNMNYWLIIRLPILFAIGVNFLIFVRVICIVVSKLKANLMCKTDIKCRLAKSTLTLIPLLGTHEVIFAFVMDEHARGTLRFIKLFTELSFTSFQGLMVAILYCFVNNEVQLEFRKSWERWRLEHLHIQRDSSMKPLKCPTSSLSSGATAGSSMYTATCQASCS
HepG2 tox: counter-screen for TGF-b inhibitors: cytotoxicity in HepG2 cells. HepG2 CAGA-GFP viability, ATP luminescence, 18 h. Potency, µM (doses to about 46.1 µM), for inactives: top-dose activity change, negative = cytotoxicity, actives largely listed as cytotoxic. 410,000 tested, 0.76% active. AID 588856
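HepG2 CAGA-GFP cells (1000/well, DMEM with 1% FBS) received compound, then TGF-beta at 500 pg/mL final, and were incubated 18 hours at 37 degrees C. Viability was read by CellTiter-Glo luminescence. Media-only wells were set as complete cell-killing and DMSO as no toxicity.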
TGFb SMAD3 inh: TGF-b pathway inhibition; HepG2 CAGA-GFP TGF-b/SMAD3 reporter, GFP fluorescence, 18 h; TGF-beta stimulated, 500 pg/mL final; 410,000 tested, 1.2% active; Potency, µM (series often up to 46.1 µM), for the others: at the highest dose activity, negative = inhibition, most hits filed as inhibitors; AID 588855; further: on the % scale 0 is the no-effect control and ±100 the full control effect; nearly all actives have a fitted effect of over 65% in size
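Read-out: total well GFP (ex488/em500-530) summed from mean per-cell fluorescence. Cells: HEPG2 CAGA-GFP, 1% FBS DMEM, 18 h at 37 degrees C with 500 pg/mL final TGF-beta. Unstimulated wells served as the full-inhibition control; stimulated DMSO wells = 0%.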
ATXN2 expr inh: reduces ATXN2 reporter expression in HEK-293 cells. HEK-293 ATXN2-luciferase reporter, luminescence, 24 h. Potency, µM (doses to about 57 µM), for inactives: at the highest dose activity change, negative = inhibition, actives largely listed as inhibitors. 360,000 tested, 0.72% active; further: on the % scale 0 is the no-effect control and ±100 the full control effect; nearly all actives have a fitted effect of over 55% in size
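qHTS (up to 57 uM final) was run with 24 h compound exposure of reporter cells at 37 °C. Each well was multiplexed: SteadyGlo luminescence measured ATXN2-luciferase expression after a fluorogenic Gly-Phe-AFC viability readout (25 uM final).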
GLP-1R inv ag: inverse agonists of human GLP-1 receptor. Potency, µM (titrated, usually from 38.3 µM), inactives show at the highest dose activity change, negative = inhibition, actives largely listed as inhibitors. 410,000 tested, 1.6% active. HEK293 GLP-1R CRE-luciferase, luminescence, 24 h; GLP-1R form is constitutively active; further: on the % scale 0 is the no-effect control and ±100 the full control effect; nearly all actives have a fitted effect of over 55% in size
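Inverse agonists were sought by their lowering of basal cAMP reporter luciferase output in HEK293 cells stably carrying constitutively active human GLP-1R, after 24 h compound treatment.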
ATXN viability: cell viability loss in ATXN counter-screen | Potency, µM (titrated, usually from 56.7 µM), usual class: cytotoxic | S2 cells (HEK-293 line with an ATXN2-luciferase reporter) viability, CellTiter-Fluor protease fluorescence, 24 h | 400,000 tested, 0.49% active; further: nearly all actives have a fitted effect of over 40% in size
Numbers without * were called inactive; i = inactive; ? = inconclusive; . = no result shown. Shown are actives, neighbours in structure and some others; about 3.7% of the full set was active somewhere. The call rests on the fitted dose curve; in most records, active means well fitted curve in the direction sought with a large enough effect; inconclusive means small, poorly fitted or top-dose-only effect, or another doubt; inactive means no such curve, though single readings can be large; an effect the other way counts as inactive or inconclusive. Potency means the concentration at half of the fitted maximal effect.

SMILES | GLP-1R agonist | HepG2 tox | TGFb SMAD3 inh | ATXN2 expr inh | GLP-1R inv ag | ATXN viability
COc1cc(C(C(=O)NC2CCCC2)N(Cc2ccco2)C(=O)c2snc(C(N)=O)c2N)cc(OC)c1OC (stereo not drawn) | 2% | -4% | -2% | -11% | -7% | i
Cc1cc2c(c(-c3cnccn3)c1)OC(CNC(=O)c1cc(C(C)C)[nH]n1)C2 (stereo not drawn) | . | . | . | . | . | i
CCN1CCN(c2ncc3c(n2)CCN(Cc2cc(Br)cs2)C3)CC1 | . | -11% | -12% | -12% | 4.5µM* | i
Cc1ccc(CNC(=O)c2sc3nc4n(c(=O)c3c2C)CCCC4)cc1 | . | -22% | -5% | . | 13% | .
CCN(CC(=O)NCc1ccc(F)cc1)CC(O)COCc1cccc(OC)c1 (stereo not drawn) | 1% | -41% | 13µM* | -2% | -7% | i
O=c1c(Cl)c(Cl)cnn1Cc1ccccc1Cl | -5% | -104% | ? | 8.9µM* | ? | 10µM*
NC(=O)C(c1ccc(F)cc1)c1ccc(C(=O)c2ccccc2)cc1 (stereo not drawn) | -1% | -28% | ? | -26% | ? | i
COc1ccc(Nc2nc(N)c(C(=O)c3ccc(F)cc3)s2)cc1 | -12% | -5% | -22% | . | ? | ?
CCCN(CCC)CCCNC(=O)c1cc2c(=O)oc3ccc(C)cc3c2s1 | 1% | -25% | 1% | 5% | 4% | i
COc1ccccc1C(=O)NCC(c1cccs1)N1CCc2ccccc21 (stereo not drawn) | -4% | -4% | -23% | 5% | 10µM* | i
NC(=O)C1CCN(C2=C(Cl)C(=O)c3ccccc3C2=O)CC1 | -14% | 7.1µM* | ? | ? | ? | ?
N#C/C(=N\Nc1ccc([N+](=O)[O-])cc1)C(N)=S | -5% | -43% | ? | -37% | ? | 22µM*
CCOc1ccc2nc(N3CCCC(C(=O)NCCc4ccc(OC)cc4OC)C3)sc2c1 (stereo not drawn) | . | -53% | 18µM* | . | ? | .
CCOC(=O)c1c(C)n(-c2ccccc2)c2ccc(OC(=O)c3ccccc3NC(=O)C(C)(C)C)cc12 | . | 22µM* | ? | ? | ? | 25µM*
CC1=C(C(=O)OCc2ccc3nsnc3c2)N2C(=O)[C@@H](NC(=O)OCc3ccc4nsnc4c3)[C@H]2SC1 | . | -3% | ? | . | . | .
O=c1c2ccccc2nc(SCc2nc(-c3ccccc3)no2)n1-c1ccc(F)cc1 | -2% | 0% | 0% | -13% | 3.5µM* | i
O=C1CC(c2ccccc2)Cc2[nH]c(=O)c(C(=O)Nc3ccc(OC(F)(F)F)cc3)cc21 (stereo not drawn) | . | 6% | -7% | -3% | 7% | 25µM*
O=C(NN=C1CCCC1)c1[nH]c2ccc(Cl)cc2c1-c1ccccc1 | 21% | -178% | ? | ? | 3.2µM* | .
Cn1cc(C(=O)CCl)c2ccccc21 | 0% | 16µM* | 13µM* | . | ? | .
Cc1cc(Cl)ccc1C(O)c1ncc(-c2cccc3ccccc23)[nH]1 (stereo not drawn) | 8% | -37% | 13µM* | -20% | ? | i
CC(=O)Nc1ccn(C2OC(C(COC(C)=O)NC(=O)C(Cc3ccccc3)NC(=O)OC(C)(C)C)C(OC(C)=O)C2OC(C)=O)c(=O)n1 (stereo not drawn) | . | 13% | 6% | . | . | .
O=c1[nH]nc(CNc2ccc(O)cc2)c2ccccc12 | 1% | 10µM* | ? | -8% | 79% | i
CCCc1cc(-c2nc(N)ncc2-c2ccc3c(c2)OCCCO3)c(O)cc1OC | -30% | -124% | ? | ? | 10µM* | ?
COc1cccc(NC(=O)CCN2CCN(c3ccccc3)CC2)c1 | . | 1% | 31% | . | ? | .
CC(=O)N1CCc2c(sc(NC(=O)C3CC3)c2-c2nc3ccccc3s2)C1 | 9% | -8% | ? | 32µM* | ? | ?
SMILES | GLP-1R agonist | HepG2 tox | TGFb SMAD3 inh | ATXN2 expr inh | GLP-1R inv ag | ATXN viability
CCC(C(=O)NCc1ccc2c(c1)CCN2C(=O)c1ccc(F)cc1)c1ccccc1 (stereo not drawn) | . | 1% | -1% | . | -2% | .
Cc1ccc(C(=O)NCC(=O)OCC(=O)N(CC(C)C)c2c(N)n(Cc3ccccc3)c(=O)[nH]c2=O)cc1C | 8% | 3% | 1% | 5% | -4% | i
CC(C)N(Cc1ccccc1)C(=O)CN1C(=O)COc2ccc(S(=O)(=O)N3CCCCCC3)cc21 | -2% | 1% | ? | -10% | 7.9µM* | ?
O=C(NCC(c1ccco1)N1CCCC1)c1cc(S(=O)(=O)N2CCCCC2)ccc1Cl (stereo not drawn) | 9% | -1% | 9% | . | ? | i
CCOc1c(Br)cc(C2CC(=O)Nc3cc4c(cc32)OCO4)cc1OC (stereo not drawn) | . | -19% | ? | . | ? | .
CCN(C(=O)CSc1nc(-c2ccc(C(C)C)cc2)no1)c1ccccc1 | . | 102% | 100% | -19% | 11µM* | i
COc1ccc(/C=C2/SC(=S)N(CCCC(=O)Nc3ccc(O)cc3)C2=O)cc1 | 5% | -20% | ? | -7% | 5.6µM* | ?
Cc1cc(Br)cc(/C=N/NC(=O)c2ccc3c(c2)OCO3)c1O | -7% | 1.8µM* | 5.6µM* | . | ? | ?
COc1cc2c(cc1NC(=O)Nc1ccccc1)oc1ccccc12 | -11% | 7.1µM* | ? | 4% | ? | i
NC(=O)N/N=C/c1c(O)ccc2oc3c(c12)CCCC3 | 24% | 1% | 10µM* | ? | 48% | i
O=C(OCCF)N1CCN(/[N+]([O-])=N/Oc2ccc([N+](=O)[O-])cc2[N+](=O)[O-])CC1 | . | 20µM* | 8.9µM* | . | . | .
NC(N)=NN=C(c1ccc(F)cc1)c1ccc(C(F)(F)F)cc1 | -3% | -109% | 10µM* | ? | 1.1µM* | .
O=C(COc1ccccc1)Nc1ccccc1N1CCN(c2ccccc2)CC1 | 0% | -15% | -14% | -9% | -23% | i
CCCN1CCN(CCCNC(=O)c2ccc3c(c2)sc2nc(-c4ccc(OCC)cc4)cn23)CC1 | . | -27% | 28% | . | 3% | .
CC(=O)c1cccc(OCC(O)CNCCc2ccc(Cl)cc2)c1 (stereo not drawn) | -1% | -10% | 0% | -11% | -24% | i
COc1ccc(-c2noc(-c3ccc(NCc4ccccc4OC)c([N+](=O)[O-])c3)n2)cc1 | . | 3% | 87% | 3% | -6% | i
CCOc1ccccc1CNC(=O)CCCc1cn(C)c2ccccc12 | 7% | -37% | -19% | -7% | ? | ?
CC1CN(C(=O)COC(=O)c2ccc(Cl)c(S(=O)(=O)N3CCCCC3)c2)CC(C)O1 (stereo not drawn) | 16% | -3% | -2% | -2% | -15% | i
O=C(CSc1nc(-c2ccccc2)nc2c1CCCC2)c1ccc(F)cc1 | -4% | 4% | 13% | 3% | 6% | i
COC(=O)c1ccc(C(=O)NCC2Cc3cc(F)cc(-c4cncnc4)c3O2)cc1 (stereo not drawn) | . | . | . | . | . | i

High-throughput results (PubChem)
